This note sets out measurements from PubChem BioAssay (Tox21).

Each structure is given as a SMILES string. “And” between values parts separate entries of the source, which are not always exact repeats. Identical values can stand only once. Inconclusive results are not listed. A structure can be active in one record and inactive in another. The source made the active and inactive calls. Unless noted, calls come from the whole dose curve; as a rule, active = well fitted curve in the direction sought with a large enough effect in the repeat runs; inconclusive = weak or mixed curves; inactive = no such curve, though single readings can be large; an effect the other way counts as inactive or inconclusive.

Test [1] in a line: qHTS assay to identify small molecule antagonists of the sonic hedgehog signaling (Shh) pathway (AID 1259369; calls by dose curve; note: nearly all actives have a fitted effect of over 45% in size; note: potency is the fitted concentration of half-maximal effect). The method in brief:
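NIH/3T3 stable Gli1-Luc clone, 2,000 cells/well, 4hr settle; cpd + conditioned medium 24hr; Luc reagent 30min RT; luminescence.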
A general note: In qHTS, concentration-response curves come from the screen itself.

Test [2] addresses Estrogen receptor beta (Homo sapiens) (UniProt Q92731). The experiment in a line: qHTS assay to identify small molecule agonists of the estrogen receptor beta (ER-beta) signaling pathway (AID 1259377; active = well fitted activation curve with a large enough effect in the signal ratio in the repeat runs, not every such curve was filed as active; the % refers to the signal ratio). Summed up: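 Screening used GripTite ER-beta-UAS-bla cells held in 2% charcoal-stripped FBS medium. After overnight (16 hr) compound incubation at 37C, beta-lactamase activity was detected with a FRET substrate by fluorescence.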

Test [3] has the same target. The experiment in a line: qHTS assay to identify small molecule antagonists of the estrogen receptor beta (ER-beta) signaling pathway (AID 1259378; active = well fitted inhibition curve with a large enough effect in the signal ratio in the repeat runs, not every such curve was filed as active; the % refers to the signal ratio; note: potency is the fitted concentration of half-maximal effect). The method in brief: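 ER-beta-UAS-bla HEK293T cells in 2% charcoal-stripped FBS medium treated with compound plus 1nM final 17-beta-estradiol for 16 hr at 37C. Beta-lactamase reporter read by FRET substrate fluorescence after 2 hours at room temperature.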

Test [4] in a line: qHTS assay to identify small molecule agonists of the androgen receptor (AR) signaling pathway in the presence of an antagonist - cell viability counter screen (AID 1259379). Note: nearly all actives have a fitted effect of over 25% in size. Note: potency is the fitted concentration of half-maximal effect. The method in brief: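 MDA-kb2 viability measured by CellTiter-Fluor fluorescence in the same wells as the luciferase signal; nilutamide 3.0uM final; 15-point compound titration; 16 hr at 37C.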
Test [5] is described as follows: qHTS assay to identify small molecule agonists of the estrogen receptor beta (ER-beta) signaling pathway - cell viability counter screen (AID 1259380). Note: nearly all actives have a fitted effect of over 30% in size. Note: potency is the fitted concentration of half-maximal effect. Summed up:
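Measured: luminescence from CellTiter-Glo after 30 min at room temperature, added to wells already read for the LiveBLAzer FRET reporter (2 hr substrate); ER-beta-UAS-bla HEK293T cells had 16 hr compound treatment at 37C, 5% CO2.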

Test [6] is described as follows: qHTS assay to identify small molecule antagonists of the estrogen receptor beta (ER-beta) signaling pathway - cell viability counter screen (AID 1259382). Note: nearly all actives have a fitted effect of over 55% in size. Note: potency is the fitted concentration of half-maximal effect. Summed up: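 Readout: luminescence, CellTiter-Glo, same wells as bla assay. System: ER-beta-UAS-bla GripTite HEK293T, 2% charcoal-stripped FBS. Exposure: compounds plus 1nM 17-beta-estradiol, 16 hr, 37C.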
Test [7] addresses Estrogen receptor (Homo sapiens) (UniProt P03372). The experiment in a line: qHTS assay to identify small molecule agonists of the estrogen receptor alpha (ER-alpha) signaling pathway in the presence of an antagonist (AID 1259383; calls by dose curve; note: top concentration of the series differs between compounds; nearly all actives have a fitted effect of over 15% in size). The method in brief:
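Quantitative HTS confirmation: compounds titrated at 15 concentrations onto estrogen-deprived VM7Luc4E2 cells carrying a four-ERE luciferase construct, with ICI-182,780 present at 10.0nM final. Signal is luminescence after 22hr exposure.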

The nature of test [8]: qHTS assay to identify small molecule agonists or antagonists of the thyroid stimulating hormone receptor (TSHR) signaling pathway - wild type cell line counter screen (AID 1259384; calls by dose curve). The method in brief: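 Wild-type Hek293 cells, 800/well, 18 h at 37C, then compound with Ro20-1724 for 30 min RT. cAMP by HTRF (cAMP-d2/anti-cAMP cryptate), 1 h RT, fluorescence read. 15 concentrations, triplicates.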

For test [9], the target named is Thyrotropin receptor (Homo sapiens) (UniProt P16473). The experiment in a line: qHTS assay to identify small molecule antagonists of the thyroid stimulating hormone receptor (TSHR) signaling pathway (AID 1259385; calls by dose curve; note: nearly all actives have a fitted effect of over 20% in size). Summed up:
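TSHR-HEK293 cells (800/well) plated 18 h, then compounds with Ro20-1724 and TSH at 1.5 ng/mL final, 30 min at room temperature. cAMP quantified by HTRF (cAMP-d2/anti-cAMP-cryptate, 1 h); 15 concentrations in triplicate.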

Test [10] can be described thus: qHTS assay to identify small molecule agonists of the estrogen receptor alpha (ER-alpha) signaling pathway in the presence of an antagonist - cell viability counter screen (AID 1259386).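 Note: cells exposed to compounds for 22 h at 37 °C before the viability read; nearly all actives have a fitted effect of over 30% in size.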 Note: potency is the fitted concentration of half-maximal effect. The method in brief:
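The test measures whether compounds kill ER-alpha reporter cells (VM7Luc4E2) under antagonist co-treatment (ICI-182,780, 10.0nM). Fluorescence from CellTiter-Fluor is read after a 22hr exposure.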

Test [11] addresses Progesterone receptor (Homo sapiens) (UniProt P06401). In words: qHTS assay to identify small molecule agonists of the progesterone receptor (PR) signaling pathway (AID 1346784; calls by dose curve; note: nearly all actives have a fitted effect of over 30% in size). Summed up: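 Seed PR-UAS-bla HEK 293T cells (2% charcoal-stripped FBS), incubate 6 hr at 37C; add compounds in DMSO, 16 hr at 37C; add LiveBLAzer B/G substrate, 2 hr RT; read fluorescence intensity.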

Test [12] shares this target. In words: qHTS assay to identify small molecule antagonists of the progesterone receptor (PR) signaling pathway (AID 1346795; active = well fitted inhibition curve with a large enough effect in the signal ratio in the repeat runs, not every such curve was filed as active; the % refers to the signal ratio; note: potency is the fitted concentration of half-maximal effect). The method in brief:
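Screening used a GripTite HEK293T line with PR-responsive UAS-beta-lactamase. Cells were challenged with compound in the presence of 1 nM R5020 final for 16 hr at 37C; B/G FRET substrate, 2 hr room temperature, fluorescence.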

Test [13] in a line: qHTS assay to identify small molecule antagonists of the progesterone receptor (PR) signaling pathway - cell viability counter screen (AID 1346798). Note: nearly all actives have a fitted effect of over 50% in size. Note: potency is the fitted concentration of half-maximal effect. The method in brief:
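Measures cytotoxicity in parallel with the PR antagonist reporter read: HEK293T PR-UAS-bla cells get compound and R5020 for 16 hr, and remaining viable cells are quantified by CellTiter-Glo luminescence.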

Test [14] can be described thus: qHTS assay to identify small molecule agonists of the progesterone receptor (PR) signaling pathway - cell viability counter screen (AID 1346799; calls by dose curve; note: nearly all actives have a fitted effect of over 45% in size; note: potency is the fitted concentration of half-maximal effect). Summed up: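 Using the same plates as the PR reporter screen, HEK293T PR-UAS-bla cells received compounds for 16 hr at 37C and were then lysed with CellTiter-Glo; luminescence was read 30 min later at room temperature.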

The nature of test [15]: qHTS assay to identify small molecule agonists of the TGF-beta/Smad signaling pathway - cell viability counter screen (AID 1346829). Note: nearly all actives have a fitted effect of over 45% in size. Note: potency is the fitted concentration of half-maximal effect. The method in brief:
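Luminescence from CellTiter-Glo, read after a 30 min room-temperature incubation, gives cell viability of SBE-bla HEK 293T cells treated 5 hr with compounds at 37 C.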

The target in test [16] is Thyrotropin-releasing hormone receptor (Homo sapiens) (UniProt P34981). In words: qHTS assay to identify small molecule antagonists of the thyrotropin-releasing hormone receptor (TRHR) signaling pathway (AID 1346877; active = well fitted inhibition curve with a large enough effect in the repeat runs, not every such curve was filed as active; note: series mostly up to about 51 µM). Summed up: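 Overnight-plated (18 h, 37 °C) HEK293 cells expressing TRHR were dye-loaded 2 h, treated with compound, then stimulated with TRH at 1 nM final. Fluorescence intensity was captured every second for 3 min.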
Sequence of Thyrotropin-releasing hormone receptor (Homo sapiens) (P34981 whole entry, looked up): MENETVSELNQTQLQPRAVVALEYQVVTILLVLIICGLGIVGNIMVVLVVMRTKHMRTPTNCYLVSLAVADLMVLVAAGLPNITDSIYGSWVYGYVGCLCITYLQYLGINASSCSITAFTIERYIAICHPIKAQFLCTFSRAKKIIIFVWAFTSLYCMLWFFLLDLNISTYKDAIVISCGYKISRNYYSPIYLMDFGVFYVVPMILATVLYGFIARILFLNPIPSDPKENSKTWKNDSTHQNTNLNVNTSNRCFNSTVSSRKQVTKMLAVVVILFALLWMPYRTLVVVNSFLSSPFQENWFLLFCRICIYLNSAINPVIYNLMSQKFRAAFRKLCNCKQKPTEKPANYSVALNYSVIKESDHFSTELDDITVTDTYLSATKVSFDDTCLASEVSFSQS

Test [17] addresses Androgen receptor (Homo sapiens) (UniProt P10275). The experiment in a line: qHTS assay to identify small molecule agonists of the androgen receptor (AR) signaling pathway in the presence of an antagonist (AID 1259381; calls by dose curve; note: nearly all actives have a fitted effect of over 15% in size). Summed up:
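Luminescent ONE-Glo read, 30min at room temperature, follows 16hr compound exposure (15 concentrations) of MDA-kb2 cells at 37C, 0% CO2, with nilutamide added at 3.0uM final.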

The nature of test [18]: qHTS assay to identify small molecule antagonists of the TGF-beta/Smad signaling pathway - cell viability counter screen (AID 1346824). Note: nearly all actives have a fitted effect of over 50% in size. Note: potency is the fitted concentration of half-maximal effect. Summed up: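 SBE-bla HEK 293T cells, incubated overnight, then compound plus 0.25 ng/mL TGF-beta1 (stock added) for 5 hr at 37 C. Viability was read in the same wells by CellTiter-Glo luminescence after 30 min at room temperature.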
Test [19] can be described thus: qHTS assay to identify small molecule agonists of the TGF-beta/Smad signaling pathway (AID 1346859; active = well fitted activation curve with a large enough effect in the signal ratio in the repeat runs, not every such curve was filed as active; the % refers to the signal ratio; note: series mostly up to about 77 µM). Summed up:
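Beta-lactamase reporter activity downstream of Smad binding elements was measured in stably transfected HEK 293T cells; compounds were incubated for 5 hr, substrate for 2 hr at room temperature.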

Test [20] addresses Thyrotropin-releasing hormone receptor (Homo sapiens) (UniProt P34981). In words: qHTS assay to identify small molecule agonists of the thyrotropin-releasing hormone receptor (TRHR) signaling pathway (AID 1346891; calls by dose curve;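 note: HEK293 cells expressing TRHR with calcium dye readout; series mostly up to about 58 µM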). Summed up:
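Overnight-plated (18 h, 37 °C, 5% CO2) TRHR-Hek293 cells; 2 h calcium dye at 37 °C; compound in DMSO; 3-min kinetic fluorescence read.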

Sequence of Estrogen receptor (Homo sapiens) (P03372 whole entry, looked up): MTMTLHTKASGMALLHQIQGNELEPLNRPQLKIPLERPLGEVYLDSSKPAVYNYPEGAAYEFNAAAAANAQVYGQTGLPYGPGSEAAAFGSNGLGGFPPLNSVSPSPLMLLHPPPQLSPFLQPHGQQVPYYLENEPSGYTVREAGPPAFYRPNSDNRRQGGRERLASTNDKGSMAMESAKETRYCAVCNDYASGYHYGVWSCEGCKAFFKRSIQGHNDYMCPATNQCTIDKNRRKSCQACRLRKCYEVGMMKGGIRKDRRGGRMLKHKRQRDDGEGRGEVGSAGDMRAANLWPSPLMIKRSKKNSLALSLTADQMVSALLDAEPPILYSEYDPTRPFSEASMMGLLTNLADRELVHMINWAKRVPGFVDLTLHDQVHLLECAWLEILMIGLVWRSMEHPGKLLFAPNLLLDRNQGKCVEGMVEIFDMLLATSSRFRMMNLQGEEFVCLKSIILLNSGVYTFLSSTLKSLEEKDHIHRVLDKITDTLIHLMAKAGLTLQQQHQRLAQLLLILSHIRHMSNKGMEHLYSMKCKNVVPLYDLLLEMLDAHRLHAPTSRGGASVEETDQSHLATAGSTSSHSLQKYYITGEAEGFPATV
Sequence of Androgen receptor (Homo sapiens) (P10275 whole entry, looked up): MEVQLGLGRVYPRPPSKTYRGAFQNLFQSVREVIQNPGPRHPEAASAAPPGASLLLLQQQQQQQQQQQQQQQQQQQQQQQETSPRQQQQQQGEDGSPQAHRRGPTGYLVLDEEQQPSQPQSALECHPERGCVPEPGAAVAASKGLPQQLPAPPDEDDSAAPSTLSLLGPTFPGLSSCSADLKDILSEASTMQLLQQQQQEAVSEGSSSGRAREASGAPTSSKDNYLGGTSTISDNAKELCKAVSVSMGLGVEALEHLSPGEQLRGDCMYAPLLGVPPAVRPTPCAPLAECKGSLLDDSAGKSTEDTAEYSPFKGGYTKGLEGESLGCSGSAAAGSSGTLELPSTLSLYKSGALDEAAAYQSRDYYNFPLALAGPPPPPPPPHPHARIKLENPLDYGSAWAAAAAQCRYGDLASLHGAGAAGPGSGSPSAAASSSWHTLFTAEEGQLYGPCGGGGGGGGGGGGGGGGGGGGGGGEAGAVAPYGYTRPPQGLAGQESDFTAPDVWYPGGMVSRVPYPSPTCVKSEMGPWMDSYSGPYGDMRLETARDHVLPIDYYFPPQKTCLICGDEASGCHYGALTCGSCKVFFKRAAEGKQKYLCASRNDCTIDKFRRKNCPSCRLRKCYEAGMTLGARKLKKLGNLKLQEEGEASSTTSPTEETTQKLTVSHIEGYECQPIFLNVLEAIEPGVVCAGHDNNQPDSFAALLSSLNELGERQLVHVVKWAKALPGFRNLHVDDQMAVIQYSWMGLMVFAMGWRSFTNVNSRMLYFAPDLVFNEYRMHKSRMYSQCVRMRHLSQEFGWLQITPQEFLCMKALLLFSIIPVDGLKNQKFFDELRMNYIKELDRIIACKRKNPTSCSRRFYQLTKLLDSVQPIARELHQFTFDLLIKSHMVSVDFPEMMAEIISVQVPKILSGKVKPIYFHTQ
Sequence of Thyrotropin receptor (Homo sapiens) (P16473 whole entry, looked up): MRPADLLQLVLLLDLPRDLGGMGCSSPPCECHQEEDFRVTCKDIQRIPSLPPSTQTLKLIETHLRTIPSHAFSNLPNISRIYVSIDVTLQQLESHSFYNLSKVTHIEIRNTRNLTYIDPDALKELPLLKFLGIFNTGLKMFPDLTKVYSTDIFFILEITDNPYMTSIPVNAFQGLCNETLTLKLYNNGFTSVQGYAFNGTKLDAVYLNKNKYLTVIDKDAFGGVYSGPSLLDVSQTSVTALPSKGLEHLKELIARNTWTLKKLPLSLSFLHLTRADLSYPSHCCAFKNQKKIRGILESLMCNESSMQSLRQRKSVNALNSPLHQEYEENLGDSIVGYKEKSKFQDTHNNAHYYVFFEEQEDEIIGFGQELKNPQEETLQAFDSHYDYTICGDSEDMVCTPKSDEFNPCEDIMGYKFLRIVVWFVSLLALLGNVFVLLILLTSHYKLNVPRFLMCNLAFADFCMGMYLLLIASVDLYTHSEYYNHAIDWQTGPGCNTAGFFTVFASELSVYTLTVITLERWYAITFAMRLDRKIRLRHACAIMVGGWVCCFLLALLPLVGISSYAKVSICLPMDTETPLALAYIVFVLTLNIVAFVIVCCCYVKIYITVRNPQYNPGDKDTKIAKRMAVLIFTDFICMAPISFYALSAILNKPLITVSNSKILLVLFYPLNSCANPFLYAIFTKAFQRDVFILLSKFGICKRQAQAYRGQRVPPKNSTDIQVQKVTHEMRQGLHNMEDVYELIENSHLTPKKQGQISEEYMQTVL
Sequence of Estrogen receptor beta (Homo sapiens) (Q92731 whole entry, looked up): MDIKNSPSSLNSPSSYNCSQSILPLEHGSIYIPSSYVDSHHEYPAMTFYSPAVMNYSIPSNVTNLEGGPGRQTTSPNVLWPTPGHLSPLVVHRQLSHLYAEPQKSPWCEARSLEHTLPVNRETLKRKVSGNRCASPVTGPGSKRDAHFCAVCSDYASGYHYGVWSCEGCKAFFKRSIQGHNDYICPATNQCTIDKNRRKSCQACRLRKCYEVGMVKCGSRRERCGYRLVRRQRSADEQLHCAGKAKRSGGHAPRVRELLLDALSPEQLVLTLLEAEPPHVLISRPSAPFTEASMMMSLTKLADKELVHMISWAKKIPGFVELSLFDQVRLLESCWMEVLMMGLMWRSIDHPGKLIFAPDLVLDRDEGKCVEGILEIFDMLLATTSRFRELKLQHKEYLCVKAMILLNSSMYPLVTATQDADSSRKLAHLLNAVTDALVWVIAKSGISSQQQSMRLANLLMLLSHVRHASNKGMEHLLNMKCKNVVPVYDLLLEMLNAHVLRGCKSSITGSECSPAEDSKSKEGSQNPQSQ
Sequence of Progesterone receptor (Homo sapiens) (P06401 whole entry, looked up): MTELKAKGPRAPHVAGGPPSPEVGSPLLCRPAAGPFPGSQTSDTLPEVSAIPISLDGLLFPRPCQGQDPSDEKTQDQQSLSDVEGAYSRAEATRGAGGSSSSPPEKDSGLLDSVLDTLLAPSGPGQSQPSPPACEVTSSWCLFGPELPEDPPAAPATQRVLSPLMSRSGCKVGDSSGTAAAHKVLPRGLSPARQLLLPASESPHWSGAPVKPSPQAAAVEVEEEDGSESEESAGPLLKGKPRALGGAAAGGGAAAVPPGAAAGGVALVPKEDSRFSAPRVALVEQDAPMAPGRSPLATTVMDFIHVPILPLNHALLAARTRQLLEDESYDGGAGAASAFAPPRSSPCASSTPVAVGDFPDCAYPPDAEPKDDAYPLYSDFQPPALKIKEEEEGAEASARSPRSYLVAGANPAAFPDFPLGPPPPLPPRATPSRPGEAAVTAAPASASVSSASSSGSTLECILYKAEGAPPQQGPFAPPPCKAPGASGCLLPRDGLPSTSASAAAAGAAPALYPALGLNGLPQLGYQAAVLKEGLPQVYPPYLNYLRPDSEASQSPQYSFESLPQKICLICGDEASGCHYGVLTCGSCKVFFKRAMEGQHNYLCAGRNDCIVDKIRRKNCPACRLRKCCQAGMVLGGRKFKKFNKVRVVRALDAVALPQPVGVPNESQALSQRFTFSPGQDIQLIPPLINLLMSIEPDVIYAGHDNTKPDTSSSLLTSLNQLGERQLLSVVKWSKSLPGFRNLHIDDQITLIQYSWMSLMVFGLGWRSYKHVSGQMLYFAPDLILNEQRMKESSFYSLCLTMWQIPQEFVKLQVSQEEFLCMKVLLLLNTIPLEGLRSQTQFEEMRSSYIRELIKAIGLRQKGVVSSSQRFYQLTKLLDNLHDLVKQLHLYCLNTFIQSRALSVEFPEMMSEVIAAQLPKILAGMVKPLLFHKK

On to `CCCCCCCCCCCCCl`, for which the Potency result in [1], in test [2], in test [3], in test [4], in test [5] and in [6] was “inactive” each time. The Potency result in test [7], in test [8], in test [9], in [10], in test [11] and in test [12] was “inactive” in each case. In addition, the Potency entry in test [13], in test [14], in test [15] and in test [16] was “inactive” throughout.

Consider `Clc1cccc(C(Cl)(Cl)Cl)n1`, for which the Potency result in [1], in test [2], in test [3], in test [4], in [5] and in [6] was “inactive” in each case. Further, the Potency entry in test [7], in test [8], in test [9], in [10], in test [11] and in test [12] was “inactive” each time. Moreover, the Potency result in test [13], in [14], in [18], in test [15] and in test [19] was “inactive” throughout. In addition, the outcome in [17] was inactive.

Regarding `Cc1ccc([N+](=O)[O-])cc1`, the Potency result in test [1], in [2], in test [3], in test [4], in [5] and in test [6] was “inactive” in each case. Moreover, the Potency entry in test [7], in test [8], in test [9], in [10], in [11] and in [12] was “inactive” in each case. Besides, the Potency result in [13], in [14], in test [18], in test [15], in test [19] and in test [16] was “inactive” in each case. The call in test [20] was inactive.

On to `Nc1ncn[nH]1`, for which the Potency entry in test [1], in test [2], in test [3], in [4], in [5] and in test [6] was “inactive” throughout. Further, the Potency entry in test [8], in test [9], in test [10], in test [11], in [12] and in [13] was “inactive” throughout. The Potency result in [14], in [15] and in [19] was “inactive” throughout.

Turning to `Brc1ccc(Br)cc1`, the Potency entry in test [1] was “inactive and 54.5 µM (active)”. Further, the Potency result in [2], in [3], in [4], in [5], in test [6] and in [8] was “inactive” in each case. Also, the Potency result in test [9], in [10], in test [11], in test [12], in test [13] and in test [14] was “inactive” throughout. Moreover, the Potency entry in test [15] is “inactive”.

On to `CC(C)Nc1ccc(Nc2ccccc2)cc1`, for which the Potency in test [1] was 5.43 µM (active); in test [4], 60.9 µM (active) and 68.6 µM (active); in test [5], 19.3 µM (active) and 27.3 µM (active); in [6] it was 15.3 µM (active) and 27.3 µM (active); in [10], 60.9 µM (active); in [12], 30.5 µM (active) and 27.3 µM (active). Further, the Potency result in test [2], in test [7], in [18], in test [15] and in [16] was “inactive” in each case.

As to `N#Cc1c(Cl)c(Cl)c(Cl)c(C#N)c1Cl`, the Potency in test [1] is 0.3 µM (active); in test [3], 3.78 µM (active); in test [4] it was 16.9 µM (active) and 24.3 µM (active); in [5], 8.47 µM (active) and 19.3 µM (active); in test [6], 9.5 µM (active) and 15.4 µM (active); in test [10] it was 23.9 µM (active) and 54.5 µM (active). Further, the Potency in test [12] was 3.37 µM (active) and 3.86 µM (active); in test [13], 19 µM (active) and 13.7 µM (active); in test [14], 21.3 µM (active) and 19.3 µM (active); in test [18], 48 µM (active) and 49 µM (active); in [15] it was 48 µM (active) and 54.9 µM (active). For the same compound, the Potency entry in test [7], in test [8] and in [19] was “inactive” throughout.

Take `COP(=S)(OC)Oc1ccc(S(=O)(=O)N(C)C)cc1`: the Potency entry in test [1], in test [4], in test [5], in test [6], in test [7] and in [8] was “inactive” in each case. Moreover, the Potency entry in test [9], in test [10], in test [11], in test [12], in [13] and in test [14] was “inactive” each time. The Potency result in test [18] and in [15] was “inactive” each time. Further, in [17], the outcome was inactive.
